# Shown are actives, neighbours in structure and some others; about 10% of the full set was active somewhere.
# HP1b chromo inh: blocks HP1-beta chromodomain binding to methylated histone tails. P83916. AlphaScreen HP1-beta / biotin-H3K9me3 peptide binding. Potency, µM (top dose mostly 114 µM), for inactives: at the top dose activity change, negative = inhibition, usual class: inhibitors. 0.56% of 390,000 active; note: potency is the fitted concentration of half-maximal effect; nearly all actives have a fitted effect of over 70% in size
#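 HP1-beta protein (50 nM final) preincubated 30 min at room temperature with biotinylated H3(1-18)K9me3 peptide (50 nM) in PBS pH 7.4, 0.01% Tween-20, then compound added for 30 min. AlphaScreen streptavidin donor/nickel chelate acceptor beads (10 ug/mL final), 30 min dark, luminescence read.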
# JMJD2A Tudor: inhibitors of human JMJD2A Tudor domain | AID 504339 | AlphaScreen JMJD2A-Tudor / H3K4me3 peptide binding | O75164 | Potency, µM (top dose mostly 114 µM), for the others: at the highest dose activity change, negative = inhibition, actives largely listed as inhibitors | 4.4% of 390,000 active; note: potency is the fitted concentration of half-maximal effect; % is set by controls: 0 for no effect and ±100 for the full control effect; nearly all actives have a fitted effect of over 50% in size
# Six1-Eya2 blk: Six1/Eya2 interaction inhibition; AlphaScreen GST-Six1/His-Eya2 binding, biochemical; active compounds read low; activity change, % (test concentration not listed); Q15475+O00167; 0.56% of 360,000 active; AID 651725; in the data active = activity change below about -65%; inconclusive = mostly about -30% to -63%; note: % is set by controls: 0 for no effect and ±100 for the full control effect
#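 Homogeneous AlphaScreen proximity assay pairing GST-Six1 with His-tagged Eya2 (added as 5X mix: 250 nM and 500 nM) in 50 mM Tris pH 8.0, 300 mM NaCl, 1 mM TCEP. Glutathione donor and nickel acceptor beads; 1 h, 37 °C, dark.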
# G9a block: G9a (human) methyltransferase inhibition | G9a H3K9 monomethylation, AlphaScreen, 2 h | Potency, µM (highest dose often 102 µM), for the others: at the top dose activity, negative = inhibition, hits mostly inhibitors | 8.8% of 350,000 active | AID 504332; note: potency is the fitted concentration of half-maximal effect; % is set by controls: 0 for no effect and ±100 for the full control effect; nearly all actives have a fitted effect of over 75% in size
#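 Chemiluminescent proximity detection of H3K9 monomethylation, read after 10 min bead incubation in the dark. Reaction: 20 nM G9a, 500 nM biotin-H3K9 peptide, 20 uM SAM cofactor, 2 h, room temperature, following 15 min enzyme-compound preincubation.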
# CtBP-E1A blk: CtBP/E1A binding inhibition; 0.49% of 340,000 active; activity change, % (concentration not given with the values); AlphaScreen GST-E1A/His-CtBP binding, 1536-well; active compounds read low; AID 651724; in the data active = activity change below about -65%; inconclusive = mostly about -30% to -63%; note: % is set by controls: 0 for no effect and ±100 for the full control effect
#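 Protein mix (5X: 125 nM each GST-E1A, His-CtBP) was incubated with pinned compound 2 h at 37 deg C in dark, in 50 mM Tris pH 8.0 buffer with 300 mM NaCl. Glutathione donor and nickel acceptor beads followed; AlphaScreen signal read after 1 h.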
# BAZ2B block: BAZ2B (human) inhibition | Q9UIF8 | AlphaScreen BAZ2B-H3K14Ac peptide displacement | Potency, µM (titrated, usually from 114 µM), for the others: top-dose activity change, negative = inhibition, actives largely listed as inhibitors | 4.4% of 360,000 active; note: potency is the fitted concentration of half-maximal effect; % is set by controls: 0 for no effect and ±100 for the full control effect; nearly all actives have a fitted effect of over 60% in size
#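 Compounds, titrated to a top concentration of 110 uM, were incubated 30 min at room temperature with preformed BAZ2B/acetyl-K14 H3 peptide complex (50 nM each). Proximity signal was measured by AlphaScreen after 20 min with beads.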
# * hit, by the source's call; u = inconclusive; x = no result given; [ ] = dose if it differs, or a comment. Unless noted, calls come from the whole dose curve; as a rule, active = well fitted inhibition curve with a large enough effect; inconclusive = small, poorly fitted or top-dose-only effect; inactive = no such curve, though single readings can be large or run the other way.
SMILES,HP1b chromo inh,JMJD2A Tudor,Six1-Eya2 blk,G9a block,CtBP-E1A blk,BAZ2B block
O=c1c(N2CCN(c3cccc(Cl)c3)CC2)csc2ccccc12,-10%[57 µM],40µM*,x,u,x,u
Cc1ccc2c3c(cccc13)-c1ccccc1C2=O,30%,-11%,-5,41%,13,9%
O=C1c2ccccc2C(=O)c2c1ccc1c(=O)n(C3CCCCC3)[nH]c21,-11%,25µM*,-7,7.9µM*,-16,50µM*
Cc1c(C)n2c(SCC(=O)N3CCOCC3)nnc2[nH]c1=O,27%,32µM*,1,-30%[0.501 µM],7,-6%
Cc1ccc(Cl)cc1N1CCN(C(=O)CSc2nnc3n2C(C)(C)Cc2ccccc2-3)CC1,41%,89µM*,-8,8.9µM*,-2,3%
Cc1ccc(S(=O)(=O)N2CCOCC2)cc1NC(=O)CNC(C)c1ccccc1 (centres undefined),u,1.3µM*,4,x,6,x
CC(C)(C)CCN1CCC(CN2CCNC2=S)CC1,x,x,8,x,-4,x
Cc1ccccc1NC(=O)C(NS(=O)(=O)c1ccc2c(c1)c(=O)n(C)c(=O)n2C)c1ccccc1 (centres undefined),48%,-8%,-19,u,-1,9%
CCOC(=O)c1c(-c2ccc(F)cc2)csc1NC(=O)C1CCCO1 (centres undefined),4%,23%,9,20µM*,1,8%
Cc1ccc(CN2C(=O)SC(Nc3ccc(Cl)cc3)C2=O)cc1 (centres undefined),42%,8%,x,7%[59 µM],x,12%
Cc1ccc(S(=O)(=O)NCc2cc(=O)n(C)c(=O)n2C)cc1C,34%,-14%,2,-17%,0,-4%
CCOc1ccc(N=c2scc(-c3ccccc3)n2CCO)cc1,u,u,u,16µM*,u,8.9µM*
CCCC(=O)OCc1cnc(C)c2oc(=O)c(C(=O)Nc3cccc(C(F)(F)F)c3)cc12,-9%,-30%,x,-3%[59 µM],x,-35%
O=C(Nc1ccc(O)c2c(=O)cc(-c3ccccc3Cl)oc12)c1ccc(F)cc1,29%,-1%,4,u,5,-2%
COc1ccc(CC(CC(=O)O)C(=O)NCc2ccccc2)cc1 (centres undefined),27%,-10%,2,56µM*,0,-30%
Cc1ccc(NC(=O)C(C)SCc2nc3sc(C)c(C)c3c(=O)[nH]2)nc1 (centres undefined),28%,-13%,-3,14µM*,-4,3%
c1ccc(N/N=C(\Cc2ncc[nH]2)c2ccccc2)cc1,u,-28%[57.1 µM],-3,2.8µM*,9,u
COc1ccc(OCC(=O)NCCCn2ccnc2)cc1,29%,-2%,-3,28%[59 µM],3,u
O=c1/c(=C/c2ccccn2)sc2nc3ccccc3n12,26%,u,-2,50µM*,0,2%
Cc1cc(C)cc(N(CC(=O)NC2CCCC2)C(=O)CCC(=O)Nc2nc(C)cs2)c1,37%,1%,-6,7%,0,8%
O=C(O)CN(CCO)CCN(CC(=O)O)CC(=O)O,x,x,x,17%,x,11%
Cc1ccc(NC(=O)CCc2nc3cccnc3n2-c2ccccc2)cc1Cl,-1%,-25%,x,u,x,u
COc1ccc(C(Nc2ccccn2)c2ccc3ccc(C)nc3c2O)cc1C (centres undefined),-15%,u,x,8.9µM*,x,u
O=C(NC(Cc1ccccc1)C(=O)O)/C(=C/c1ccco1)NC(=O)c1cccc([N+](=O)[O-])c1 (centres undefined),50%,-12%,-1,45µM*,x,8%
Cc1cc(NC(=O)c2cccnc2)cc(-c2nc3cc(Cl)ccc3o2)c1O,66%,-19%,x,45%[59 µM],x,16%
SMILES,HP1b chromo inh,JMJD2A Tudor,Six1-Eya2 blk,G9a block,CtBP-E1A blk,BAZ2B block
O=C(COC(=O)/C=C/c1cccc(F)c1)NC1CCCCC1,x,x,3,x,2,x
CS(=O)(=O)c1ccccc1-c1nnc(NC(=O)c2cccc(N3C(=O)CCC3=O)c2)o1,13%,2.5µM*,-9,u,0,79µM*
COc1cccc(CN(C)CC(=O)Nc2sc3c(c2C#N)CCC3)c1OC,40%,-8%,-4,-33%,2,79µM*
O=C(Nc1nnc(-c2ccncc2)o1)c1ccc2ccccc2c1,38%,-22%,-5,6%,-18,79µM*
O=c1c2c3c(sc2nc2n1CCCS2)CCCC3,36%,-11%,-15,-6%[12.7 µM],-15,5%
CN(Cc1cn(Cc2ccc(F)cc2)nn1)C1CN(Cc2cn(Cc3ccc(F)cc3)nn2)S(=O)(=O)C1 (centres undefined),x,x,4,x,6,x
CCS(=O)(=O)N1CCC(n2c(C(F)(F)F)nc3cccnc32)CC1,26%,8%,x,7%[59 µM],x,-2%
COCCCNC(=S)N/N=C/c1ccc2ccccc2c1,13%,-33%,-7,50µM*,-29,u
CCC(=O)Nc1ccc(F)c(Cl)c1,15%,-8%,-1,u,4,-12%
Cc1ccc(C)c(-n2c(C)cc(/C=N/NC(=O)c3c(C)nc4cc(C)ccn34)c2C)c1,-12%,40µM*,-21,u,-1,-9%
NC(=O)C1CCN(C(=S)c2ccc(-c3ccc(Br)cc3)o2)CC1,-6%,-11%,-9,35µM*,-6,-15%
COc1cc(-c2nc3sccn3c2Nc2cccc(C)c2)ccc1O,u,45µM*,x,11µM*,x,13µM*
O=C(O)c1ccc(/C=N/NC(=O)C(O)(c2ccccc2)c2ccccc2)cc1,31%,-5%,11,u,-9,-16%
CS(=O)(=O)c1ccc2sc(NC(=O)c3cc4ccccc4o3)nc2c1,25%,1%,0,40µM*,8,-13%
Cc1cc2ccccc2nc1SCC(=O)NC1CCCCC1,48%,-2%,1,x,11,u
CN(CC(=O)Nc1ccc(SC(F)F)cc1)C1CCCCC1,47%,1%,0,79µM*,0,-1%
Cc1cc(C)c(NC(=O)C2C(=O)Nc3ccccc3C(=O)N2C(C)(C)C)c(C)c1 (centres undefined),x,x,-8,x,1,x
c1cncc(-c2cc(NCc3cccs3)ncn2)c1,x,x,x,2%[0.501 µM],x,x
CC(C)=C[C@@H]1C[C@H](C)[C@H]2CC[C@H](C)c3c(O)c(O)c(C)c1c32,u,40µM*,-6,6%[0.501 µM],-4,56µM*
Cc1cc(C)c(Cn2cnc3ccccc32)c(C)c1,37%,-10%,-9,45µM*,-5,-17%
